# A number with no mark means an inactive call. Records with an inconclusive call do not appear. A call without a number means that no potency is given here. The source made the active and inactive calls. Unless noted, the call rests on the fitted dose curve; in most records, active means well fitted curve in the direction sought with a large enough effect; inconclusive means small, poorly fitted or top-dose-only effect, or another doubt; inactive means no such curve, though single readings can be large; an effect the other way counts as inactive or inconclusive.
# Legend:
# [1] = qHTS for Inhibitors of Plasmodium falciparum (CP250) proliferation (AID 504320); further: potency means the concentration at half of the fitted maximal effect
# How it was run: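 Parasite growth measured as SYBR Green DNA fluorescence (ex 485, em 535 nm) after overnight lysis following 72 h culture at 37 °C, 0.3% parasitemia, 2.5% hematocrit. Values normalized against DMSO and 0.29 uM artemisinin controls, with plate-stack correction.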
# [2] = target: Atrial natriuretic peptide receptor 1 (Homo sapiens) (UniProt P16066); assay: Natriuretic polypeptide receptor (hNpr1) antagonism - Pilot CMLD screen (AID 1347052; calls by dose curve;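 further: HEK293 cells with hNpr1 stimulated by hNppA peptide at 0.1 nM; cGMP level read as GloSensor luciferase luminescence after agonist stimulation; series mostly up to about 9.2 µM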)
# Sequence of Atrial natriuretic peptide receptor 1 (Homo sapiens) (P16066 whole entry, looked up): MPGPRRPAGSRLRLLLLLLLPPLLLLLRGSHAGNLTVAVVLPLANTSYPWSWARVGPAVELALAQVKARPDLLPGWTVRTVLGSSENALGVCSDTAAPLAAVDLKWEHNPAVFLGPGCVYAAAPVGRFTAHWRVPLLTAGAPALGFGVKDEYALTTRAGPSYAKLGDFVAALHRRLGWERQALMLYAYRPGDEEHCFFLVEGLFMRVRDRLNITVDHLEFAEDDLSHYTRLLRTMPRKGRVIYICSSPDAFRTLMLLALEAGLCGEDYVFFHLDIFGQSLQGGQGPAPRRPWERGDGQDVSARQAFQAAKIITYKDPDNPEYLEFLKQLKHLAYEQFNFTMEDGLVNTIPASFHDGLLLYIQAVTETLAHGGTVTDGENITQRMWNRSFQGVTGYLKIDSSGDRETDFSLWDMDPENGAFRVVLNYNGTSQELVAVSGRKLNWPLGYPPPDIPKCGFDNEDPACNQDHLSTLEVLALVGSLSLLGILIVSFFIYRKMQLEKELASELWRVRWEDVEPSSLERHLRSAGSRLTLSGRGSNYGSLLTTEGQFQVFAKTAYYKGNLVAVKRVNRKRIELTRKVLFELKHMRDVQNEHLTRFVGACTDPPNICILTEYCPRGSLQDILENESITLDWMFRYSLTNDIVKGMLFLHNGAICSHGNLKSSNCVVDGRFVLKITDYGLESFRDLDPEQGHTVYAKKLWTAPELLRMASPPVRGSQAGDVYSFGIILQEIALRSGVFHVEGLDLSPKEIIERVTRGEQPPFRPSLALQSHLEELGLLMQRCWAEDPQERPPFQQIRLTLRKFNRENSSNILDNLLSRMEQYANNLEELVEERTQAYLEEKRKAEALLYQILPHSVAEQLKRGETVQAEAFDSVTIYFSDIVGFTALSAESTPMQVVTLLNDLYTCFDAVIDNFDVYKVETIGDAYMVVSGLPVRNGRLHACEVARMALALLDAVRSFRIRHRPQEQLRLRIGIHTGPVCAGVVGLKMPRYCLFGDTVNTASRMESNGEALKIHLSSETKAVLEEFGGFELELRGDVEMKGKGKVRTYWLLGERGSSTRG
# Furin (Homo sapiens) = Furin (Homo sapiens) (UniProt P09958); assay: Furin counterscreen qHTS for Zika virus inhibitors (AID 1347149); further: nearly all actives have a fitted effect of over 70% in size; further: potency means the concentration at half of the fitted maximal effect
# Sequence of Furin (Homo sapiens) (P09958 whole entry, looked up): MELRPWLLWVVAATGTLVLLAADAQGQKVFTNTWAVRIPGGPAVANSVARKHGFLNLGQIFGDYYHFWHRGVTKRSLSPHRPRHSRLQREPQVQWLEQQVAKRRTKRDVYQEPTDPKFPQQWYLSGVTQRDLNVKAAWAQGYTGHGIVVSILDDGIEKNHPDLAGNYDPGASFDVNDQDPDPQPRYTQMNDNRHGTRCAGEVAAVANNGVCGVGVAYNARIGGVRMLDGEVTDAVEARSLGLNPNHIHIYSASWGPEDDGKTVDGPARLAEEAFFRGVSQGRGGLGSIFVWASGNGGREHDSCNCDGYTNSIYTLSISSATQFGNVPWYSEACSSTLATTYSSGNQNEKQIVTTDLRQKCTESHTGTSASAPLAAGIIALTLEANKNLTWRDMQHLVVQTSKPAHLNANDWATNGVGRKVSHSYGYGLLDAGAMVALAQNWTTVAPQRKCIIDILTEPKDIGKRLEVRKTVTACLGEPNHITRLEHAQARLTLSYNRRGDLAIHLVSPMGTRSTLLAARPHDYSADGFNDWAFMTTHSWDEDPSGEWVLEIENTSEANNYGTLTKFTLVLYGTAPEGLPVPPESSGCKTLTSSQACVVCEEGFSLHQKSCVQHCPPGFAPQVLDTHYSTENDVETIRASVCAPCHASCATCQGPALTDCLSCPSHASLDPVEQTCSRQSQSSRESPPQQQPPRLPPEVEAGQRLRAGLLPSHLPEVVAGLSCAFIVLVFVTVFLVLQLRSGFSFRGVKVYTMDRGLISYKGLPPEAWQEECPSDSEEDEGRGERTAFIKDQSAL
# How it was run: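 Counterscreen measures cleavage of 2 microM BOC-RVRR-AMC, below its ~15 microM Km, by 5 nM full-length human furin at pH 7.0 after a 15-min compound preincubation. Inhibition derives from the 15-min fluorescence increase at 37C.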
# [3] = system: Zika virus NS2B-NS3 protease (unlinked); assay: Optimization of GU AMC qHTS for Zika virus inhibitors: Unlinked NS2B-NS3 protease assay (AID 1347151); further: series mostly up to about 52 µM; nearly all actives have a fitted effect of over 80% in size
# How it was run: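 Unlinked protease (25 nM final); buffer 10 mM Tris-HCl pH 8.0 + 0.01% Tween 20; AMC substrate; 15 min RT, dark; Δfluorescence normalized to no-inhibitor/no-enzyme controls; 4-parameter Hill fit.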
# [4] = system: Zika virus NS2B-NS3 protease; assay: Primary screen GU AMC qHTS for Zika virus inhibitors (AID 1347154); further: nearly all actives have a fitted effect of over 70% in size
# How it was run: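 Unlinked Zika NS2B hydrophilic domain/NS3 protease domain noncovalent complex (25 nM final) in 10 mM Tris-HCl pH 8.0, 0.01% Tween 20, with AMC peptide substrate. Fluorescence (ex 340, em 450 nm) change over 15 min, room temperature; percent inhibition fitted to 4-parameter Hill equation.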
# [5] = Vero cells viability qHTS for Zika virus inhibitors (AID 1347167)
# How it was run: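 To flag cytotoxic protease inhibitors, viability is measured by ATP-dependent luminescence (CellTiter Glo) after cells attached overnight receive compound for 24 to 48 hours in DMEM with 4% FBS.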
# [6] = Tertiary RLuc qRT-PCR qHTS assay for Zika virus inhibitors (AID 1347169); further: potency means the concentration at half of the fitted maximal effect; nearly all actives have a fitted effect of over 55% in size
# How it was run: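 Vero, 1,000 cells/well, o/n 37 C; cpd pinned in DMSO; ZIKV-RLuc Cambodian, MOI 1-2, 48-72 h 37 C; live-cell RLuc substrate, lum read at 1-1.5 h.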
# [7] = Primary qHTS for small molecule stabilizers of the endoplasmic reticulum resident proteome: Secreted ER Calcium Modulated Protein (SERCaMP) assay (AID 1508630)
# How it was run: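 The SH-SY5Y reporter protocol was run at 3 concentrations up to 38.3 uM (primary) or 11 concentrations (follow-up): 16 h compound, 100 nM thapsigargin for 4 h, then extracellular luciferase luminescence.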
# [8] = target: Cytochrome P450 3A4 (Homo sapiens) (UniProt P08684); assay: qHTS Assay for Inhibitors and Substrates of Cytochrome P450 3A4 (AID 884); further: potency means the concentration at half of the fitted maximal effect; nearly all actives have a fitted effect of over 50% in size
# Sequence of Cytochrome P450 3A4 (Homo sapiens) (P08684 whole entry, looked up): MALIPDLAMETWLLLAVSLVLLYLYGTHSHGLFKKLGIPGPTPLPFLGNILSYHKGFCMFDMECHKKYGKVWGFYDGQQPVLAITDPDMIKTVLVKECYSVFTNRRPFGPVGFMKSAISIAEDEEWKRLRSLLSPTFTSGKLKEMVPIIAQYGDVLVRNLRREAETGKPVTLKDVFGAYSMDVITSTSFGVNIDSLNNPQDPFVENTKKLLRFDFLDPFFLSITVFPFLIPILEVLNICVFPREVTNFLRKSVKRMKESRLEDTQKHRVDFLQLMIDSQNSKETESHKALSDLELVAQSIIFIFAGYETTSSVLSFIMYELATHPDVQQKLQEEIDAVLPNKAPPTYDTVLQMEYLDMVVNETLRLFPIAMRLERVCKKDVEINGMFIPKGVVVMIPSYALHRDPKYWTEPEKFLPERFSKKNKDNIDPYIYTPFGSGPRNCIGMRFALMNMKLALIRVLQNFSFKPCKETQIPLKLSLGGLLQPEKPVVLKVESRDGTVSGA
# How it was run: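 Luminescent readout of luciferin produced by CYP3A4 (20 nM) dealkylation of Luciferin-PPXE, 25 uM (its KM). NADPH-driven reaction ran 60 min at RT after 10 min compound preincubation; data scaled to 57 uM ketoconazole as 100% inhibition.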
# [9] = target: Cytochrome P450 3A4 (Homo sapiens) (UniProt P08684); assay: qHTS Assay for Activators of Cytochrome P450 3A4 (AID 885); further: nearly all actives have a fitted effect of over 65% in size
# How it was run: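 CYP3A4 activity: Luciferin-PPXE O-dealkylation, 25uM substrate, 200mM KPO4, RT throughout. Read-out is luciferase luminescence; higher values reflect activation.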
structure (smiles),measurement,setting,value
COc1ccc([C@]23Cc4ccccc4[C@H](O2)C2=C(CCCC2=O)O3)cc1,Potency,[1],inactive
same,Potency,[2],inactive
Cc1cc2c(c(=O)n1Cc1ccccc1)[C@H]1O[C@](c3ccsc3)(Cc3cc(C#N)ccc31)O2,Potency,[1],inactive
same,Potency,[2],inactive
CC1=CC[C@@H](COc2ccccc2)O[C@@]2(C1)C(=O)N(Cc1ccc(Br)cc1)c1ccccc12,Potency,[1],inactive
same,Potency,[2],inactive
COC(=O)CC=C1c2ccccc2[C@@H](O)[C@@H]1C,Potency,[1],inactive
same,Potency,[2],inactive
COC(=O)C1=C(C)N(Cc2ccccc2)C(=NCC(C)C)NC1c1ccc(Br)cc1 (stereo not given),Potency,[1],inactive
same,Potency,[2],inactive
Fc1ccccc1-c1nc(-c2ccccc2)oc1NCc1ccccc1,Potency,[1],inactive
same,Potency,[2],inactive
C[C@H]1CC[C@H]2C(=O)N(Cc3ccccc3)C[C@@H](O)CN2[C@H]1c1ccc(Br)cc1,Potency,[1],inactive
same,Potency,[2],inactive
COc1cc2c(cc1OC)[C@@H]1O[C@](c3ccsc3)(C2)OC2=C1C(=O)CC(C)(C)C2,Potency,[1],inactive
same,Potency,[2],inactive
C[C@H]1C=CCC(=O)NCc2cccc(c2)CNC(=O)N[C@@H]1c1ccccc1,Potency,[1],inactive
same,Potency,[2],inactive
CCCNC(=O)OC[C@H]1O[C@H](CCON=Cc2ccc(C(=O)N3[C@H](C(=O)OC)CC[C@H](C)[C@@H]3c3ccc(C)cc3)cc2)C=C[C@H]1Oc1ccc(OC)cc1,Potency,[1],inactive
same,Potency,[2],inactive
C[C@@H]1C(c2ccccc2)=CC(=O)c2nc3ccccc3cc2[C@@H]1C(=O)N1CCCC1,Potency,[1],inactive
same,Potency,[2],inactive
C[C@H]1C[C@@H](C)O[C@@]2(C1)C(=O)N(Cc1ccccc1C(F)(F)F)c1ccccc12,Potency,[1],inactive
same,Potency,[2],inactive
COC(=O)C1=C(C(=O)OC)[C@@H]2N(Cc3ccccc3)c3ccccc3[C@@]23C[C@@H](CO)N=C3N1,Potency,[1],inactive
same,Potency,[2],inactive
COC(=O)C(C(=O)OC)C1OC23CN(S(=O)(=O)c4ccc(C)cc4)C=CC2(C)C3c2ccccc21 (stereo not given),Potency,[1],inactive
same,Potency,[2],inactive
CCC(=O)N1C2=C(c3ccccc3[C@@H]1CC(=O)Nc1ccc3ccccc3c1)[C@H]1C(=O)N(c3ccccc3)C(=O)[C@@H]1[C@H](C)C2,Potency,[1],inactive
same,Potency,[2],inactive
C[C@H]1Cc2c(COc3ccccc3)nc3c(c2CO1)CN(C(=O)c1cc(I)ccc1F)CC3,Potency,[1],inactive
same,Potency,[2],inactive
COc1ccc2c(c1)[C@@]1(OCCC=C[C@@H]1C)C(=O)N2Cc1ccccc1C(F)(F)F,Potency,[1],inactive
same,Potency,[2],inactive
COc1cccc([C@@H]2Oc3ccc(Br)cc3C[C@@H]2OC(=O)Nc2cc(OC)c(OC)c(OC)c2)c1,Potency,[1],inactive
same,Potency,[2],inactive
CC=CC1=Cc2ccccc2C(C(C(=O)OC)C(=O)OC)N1C(=O)OC (stereo not given),Potency,[1],inactive
same,Potency,[2],inactive
O=C(N[C@H](c1ccccc1)C1CCCC=C1c1ccccc1)C(F)(F)F (stereo not given in full),Potency,[1],inactive
same,Potency,[2],inactive
C[C@H]1CC[C@H]2C(=O)N(Cc3ccc(Cl)cc3)C[C@H](O)CN2[C@H]1c1ccc(Br)cc1,Potency,[1],inactive
same,Potency,[2],inactive
COC(=O)[C@@H]1CC[C@H](C)[C@@H](c2ccc(C)cc2)N1C(=O)c1ccc(C=NO[C@H](C)CN2CCCc3nc(C)c(C)cc32)cc1,Potency,[1],1510 nM (active)
same,Potency,[2],inactive
CCCC[C@]12Cc3cc(C#N)ccc3[C@H](O1)c1c(cc(-c3ccccc3)oc1=O)O2,Potency,[1],inactive
same,Potency,[2],inactive
COC(=O)C1=C(C)N(Cc2ccccc2)C(=NCCc2ccccn2)NC1c1cccc(F)c1 (stereo not given),Potency,[1],inactive
same,Potency,[2],inactive
CCN1C(=S)NC(c2cccs2)C(C(=O)OC)=C1C (stereo not given),Potency,[1],inactive
same,Potency,[2],inactive
CC(CCN1CCc2nc(-c3ccccc3)c(-c3ccccc3)cc2C1)=NO[C@H](C)CN1CCCCc2nc(C)c(C)cc21,Potency,[1],inactive
same,Potency,[2],inactive
COc1cc2c(cc1OC)[C@@H]1O[C@](c3ccsc3)(C2)Oc2c1c(=O)oc1ccc(F)cc21,Potency,[1],inactive
same,Potency,[2],inactive
COC(=O)CC=C[C@@H](C)[C@H](NC(=O)OCC(Cl)(Cl)Cl)c1ccc(-c2ccccc2)cc1,Potency,[1],inactive
same,Potency,[2],inactive
Cc1ccc(C=CC2=C[C@]3(C)C[C@]2(C)[C@H](c2ccc(C)cc2)CC3=O)cc1,Potency,[1],inactive
same,Potency,[2],inactive
COCCN1C(=O)C2=C(C1=O)C1N(C)c3ccccc3[C@@]13C[C@@H](CO)N(C(=O)c1ccc(Br)cc1)C3=N2 (stereo not given in full),Potency,[1],inactive
same,Potency,[2],inactive
CC1(C)O[C@@H](C(O)(c2ccccc2)c2ccccc2)[C@H](C(O)(c2ccccc2)c2ccccc2)O1,Potency,[1],inactive
same,Potency,[2],inactive
COC(=O)C1=C(C)N(Cc2ccccc2)C(=NCCCCO)NC1c1cccc(F)c1 (stereo not given),Potency,[1],inactive
same,Potency,[2],inactive
C[C@H]1O[C@@H](O[C@H]2[C@@H](O)C[C@H](O[C@H]3[C@@H](O)C[C@H](O[C@H]4CC[C@]5(C)C6C[C@@H](O)[C@]7(C)[C@@H](C8=CC(=O)OC8)CC[C@]7(O)C6CC[C@@H]5C4)O[C@@H]3C)O[C@@H]2C)C[C@H](O)[C@@H]1O (stereo not given in full),Potency,Furin (Homo sapiens),inactive
same,Potency,[3],inactive
same,Potency,[4],inactive
same,Potency,[5],inactive
same,Potency,[6],294 nM (active)
same,Potency,[7],inactive
O=C(CSc1ncccc1C(=O)Oc1ccccc1Cl)Nc1ccc(C(F)(F)F)cc1Cl,Potency,Furin (Homo sapiens),inactive
CCCCCCCCCC(=O)N[C@H](CCCN=C(N)N)C(=O)N[C@@H](C(=O)N[C@H](CCCCN)C(=O)N[C@@H](CCCN=C(N)N)C(=O)CCl)C(C)C,Potency,Furin (Homo sapiens),89.1 nM (active)
C=CC[C@H]1C(=O)N2[C@@H](C[C@@H](C)[C@@H]2c2ccccc2)[C@@H](CC=C)C(=O)N2[C@H]1C[C@@H](C)[C@@H]2c1ccccc1,Potency,[1],inactive
same,Potency,[2],inactive
CCOc1ccc(C(=O)Nc2cccc(C(=O)OCc3cc(=O)n4nc(C5CC5)sc4n3)c2)cc1,Potency,Furin (Homo sapiens),52700 nM (active)
NC(N)=Nc1ccc(O[C@H]2C[C@@H](Oc3ccc(N=C(N)N)cc3)[C@H](N=C(N)N)C[C@@H]2N=C(N)N)cc1,Potency,Furin (Homo sapiens),1260 nM (active)
CCOC(=O)CN1C(=O)[C@]2(OC[C@@H]3Cc4ccccc4[C@H]3C=C2C)c2ccccc21,Potency,[1],inactive
same,Potency,[2],inactive
CCCCCCC#Cc1cc(OC)c(OC)cc1C(N1CC(C)c2ccccc21)N1CC(C)c2ccccc21 (stereo not given),Potency,[8],3160 nM (active)
same,"activity change, positive = activation",[9],-88.3% [at 11.4 µM]
same,Potency,[2],inactive
O=C(OCc1cc(=O)n2c3c(sc2n1)CCCC3)c1cccc(NC(=O)c2ccccc2F)c1,Potency,Furin (Homo sapiens),59100 nM (active)
CC(C)C(NC(=O)C(CCCN=C(N)N)NC(=O)NC(Cc1ccccc1)C(=O)O)C(=O)NC(C=O)CCCN=C(N)N (stereo not given),Potency,Furin (Homo sapiens),11200 nM (active)
COC(=O)C1=C(C(=O)OC)[C@@H]2N(Cc3ccccc3)c3ccccc3[C@@]23C[C@@H](C(=O)OC)N(C(=O)NCc2ccccc2)C3=C1,Potency,[1],inactive
same,Potency,[2],inactive
O=C(COc1ccc(F)cc1)Nc1ccccc1C(=O)OCc1cc(=O)n2nc(C3CC3)sc2n1,Potency,Furin (Homo sapiens),inactive
COc1ccc([C@]23Cc4cc(OC)c(OC)cc4[C@H](O2)c2c(cc(C)n(Cc4ccccc4)c2=O)O3)cc1,Potency,[1],inactive
same,Potency,[2],inactive
COC1=CC2C(=O)C([C@@H]3c4ccccc4C[C@]23C)C1(O)c1cccc(OC)c1 (stereo not given in full),Potency,[1],inactive
same,Potency,[2],inactive
